In the library only some 1.6% were active in any assay of this set; here they are far more common.
KCNQ2 pot: potentiators of rat KCNQ2 potassium channel; Potassium voltage-gated channel subfamily KQT member 2 (Rattus norvegicus), O88943; CHO-K1 KCNQ2, FluxOR thallium flux fluorescence; hits give high values; B-score at 10 µM; 310,000 compounds, 0.54% hits;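 active = fluorescence ratio B-score at least 3 SD of library B-scores, with initial fluorescence B-score within 3 of them, cut at about 5.3 in these data; same plate scores as AID 2156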;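 note: B-score of peak minus minimum over baseline fluorescence ratio after K+ and Tl+ stimulus; positive B-score means potentiation of KCNQ2 with more thallium influx and brighter signal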
Target sequence (O88943 whole entry, looked up): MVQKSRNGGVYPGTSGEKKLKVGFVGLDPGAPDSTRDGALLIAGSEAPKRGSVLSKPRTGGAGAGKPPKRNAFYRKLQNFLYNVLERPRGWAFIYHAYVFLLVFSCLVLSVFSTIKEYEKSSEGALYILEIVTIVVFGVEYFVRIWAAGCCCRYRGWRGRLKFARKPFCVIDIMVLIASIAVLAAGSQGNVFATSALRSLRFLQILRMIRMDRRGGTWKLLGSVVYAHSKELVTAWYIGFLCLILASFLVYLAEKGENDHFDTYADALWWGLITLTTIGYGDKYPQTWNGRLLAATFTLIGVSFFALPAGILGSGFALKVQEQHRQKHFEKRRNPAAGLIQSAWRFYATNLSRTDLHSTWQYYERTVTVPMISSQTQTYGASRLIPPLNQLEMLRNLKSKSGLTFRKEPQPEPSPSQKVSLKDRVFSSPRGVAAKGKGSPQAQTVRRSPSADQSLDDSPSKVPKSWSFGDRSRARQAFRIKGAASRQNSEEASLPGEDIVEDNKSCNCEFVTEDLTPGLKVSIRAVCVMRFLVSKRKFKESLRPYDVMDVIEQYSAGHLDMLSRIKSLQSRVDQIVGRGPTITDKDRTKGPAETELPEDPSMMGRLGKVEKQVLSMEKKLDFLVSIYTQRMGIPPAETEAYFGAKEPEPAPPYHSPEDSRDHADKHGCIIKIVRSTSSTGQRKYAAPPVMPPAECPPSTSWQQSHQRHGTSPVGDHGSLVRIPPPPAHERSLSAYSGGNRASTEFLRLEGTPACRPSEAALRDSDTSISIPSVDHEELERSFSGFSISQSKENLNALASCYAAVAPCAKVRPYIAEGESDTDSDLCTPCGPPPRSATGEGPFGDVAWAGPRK
KCNQ2 block: rat KCNQ2 potassium channel inhibitors, primary screen, cell-based, CHO-K1, FluxOR thallium flux, B-score; AID 2156, 2009; B-score at 10 µM; 310,000 compounds, 1.1% hits; 20 min; hits give low values;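 active = fluorescence ratio B-score at most minus 3 library SDs, with starting brightness B-score within 2 library SDs, cut at about -5.5 in these data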
KCNQ2 inh conf: rat KCNQ2 potassium channel inhibitors, confirmation, cell-based, thallium flux; shares compounds with KCNQ2 block; AID 493025, 2011; KCNQ2-expressing cells, inhibition; hits give low values; 1,000 compounds, 57% hits; activity change, negative = inhibition, % at 10 µM
KCNQ1 spec: human KCNQ1 channel inhibition, counter-screen for KCNQ2 inhibitor project, cell-based, FluxOR thallium flux; KCNQ1-expressing cells, FluxOR thallium flux fluorescence; hits give low values; 1,000 compounds, 15% hits; shares compounds with KCNQ2 block; activity change, negative = inhibition, % at 10 µM;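 active = activity change at least 3 SD of negative controls below their mean in both duplicate wells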;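 note: CHO cells stably transfected with KCNQ1 and depolarized by potassium stimulus; peak minus minimum fluorescence over baseline after thallium addition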
CHO parental ctr: thallium flux change in parental CHO cells, counter-screen for KCNQ2 inhibitor project | shares compounds with KCNQ2 block | hits give low values | activity change, % at 10 µM | 1,000 compounds, 14% hits
KCNQ2 patch conf: rat KCNQ2 channel inhibitors, confirmation, cell-based, automated patch clamp, single concentration | 550 compounds, 49% hits | shares compounds with KCNQ2 block | KCNQ2-expressing cells, automated patch clamp current | calls only at 10 µM
Hits are given with their value; n = inactive; x = not tested or not shown; + = active, no number. Unless noted, the rule behind the calls is not given here.

SMILES	KCNQ2 pot	KCNQ2 block	KCNQ2 inh conf	KCNQ1 spec	CHO parental ctr	others
CCN(CC)CCCNC(=O)c1ccc(N2CCCCC2)c(NS(=O)(=O)c2ccc(C)cc2)c1	x	n	x	x	x
CCCCN(C)CC(O)Cn1cc(/C=C/C(=O)c2ccc(C)cc2)c2ccccc21 (centres undefined)	n	-9.7	n	n	n
Cc1noc(NS(=O)(=O)c2ccc(NC(=O)C(F)(F)C(F)(F)C(F)(F)F)cc2)c1C	x	n	x	x	x
CCOC(=O)COc1ccccc1/C=N\NC(=O)c1cc2c(ccc3ccccc32)o1	x	n	x	x	x
CCOc1ccc(CN(C)C(=O)CCN2C(=O)c3ccccc3C2=O)cc1OC	x	n	x	x	x
COc1ccc(C(=O)CC(Nc2ccc([N+](=O)[O-])cc2)c2ccc(Cl)cc2)cc1 (centres undefined)	n	-8.1	n	n	n
CCOC(=O)c1c(-c2cccs2)csc1NC(=O)CN1CC(C)OC(C)C1 (centres undefined)	n	-8.1	-19%	n	n	KCNQ2 patch conf=n
Cc1ccc(C2C3=C(CC(C)(C)CC3=O)N=C3c4ccccc4C(=O)C32)cc1 (centres undefined)	x	n	x	x	x
CCC1(C(=O)c2ccccc2)C2c3cc(Br)ccc3OC(=O)C21C(=O)N1CCOCC1 (centres undefined)	n	-9.7	n	n	n
Cc1cccc(/C=N\NC(=O)c2ccc(Cl)cc2)c1O	n	n	x	x	x
CC(=O)N(c1ccc(C)cc1)c1nc(C)cc(C)c1C#N	n	n	x	x	x
COc1ccc(CCN2CC(C(=O)N(C)CCOc3ccccc3)CCC2=O)cc1 (centres undefined)	x	n	x	x	x
CC(CCN1C(Nc2ccccc2)=NC[C@@H]1C)c1ccccc1 (some centres undefined)	x	n	x	x	x
N#CC(C(=O)NCCc1ccccc1)c1nc2ccccc2nc1N1CCCCC1 (centres undefined)	x	n	x	x	x
CCOC(=O)C(C)Sc1nc(-c2ccco2)cc(C(F)(F)F)c1C#N (centres undefined)	n	-8.8	-37%	-39%	-37%	KCNQ2 patch conf=n
CCOc1ccccc1NC(=O)CN1C(=O)CSC(C)C1=O (centres undefined)	n	n	x	x	x
COc1cccc(C2CC(c3ccccc3Cl)n3nc(N)nc3N2)c1 (centres undefined)	n	n	x	x	x
C=CCOc1ccc(CN(C)CC(O)COc2ccc(CCC(C)=O)cc2)cc1 (centres undefined)	n	n	x	x	x
COCCCNC(=O)CN(CCc1ccccc1)S(=O)(=O)c1ccc(C)cc1	n	n	x	x	x
O=C(CCN1CCC(c2ccccc2)C1)c1ccccc1 (centres undefined)	x	n	x	x	x
CCC[C@H](CN[C@@H](CNC)[C@H](C)CC)NCCc1cc(C(F)(F)F)cc(C(F)(F)F)c1	x	n	x	x	x
COc1ccc(-c2csc3nc[nH]c(=O)c23)cc1OC	n	n	x	x	x
O=C(Nc1cccc(NC(=O)c2ncn[nH]2)c1)c1cccc(Cl)c1	n	n	x	x	x
CCc1nc(SCc2ccccc2C#N)n[nH]1	x	n	x	x	x
N#C/C(=C/c1ccc(N2CCCCCC2)o1)c1ccc(Cl)cc1	n	-8.4	-31%	-28%	-22%	KCNQ2 patch conf=n
SMILES	KCNQ2 pot	KCNQ2 block	KCNQ2 inh conf	KCNQ1 spec	CHO parental ctr	others
CC1CCCCN1C(=S)NCCc1ccccc1 (centres undefined)	n	n	x	x	x
Cc1cc(-n2c(C)cc(C(=O)CSc3nnnn3-c3ccccc3)c2C)no1	n	n	x	x	x
O=C(COC(=O)CNC(=O)c1ccc(Cl)c([N+](=O)[O-])c1)NC(=O)CN1CCCC1=O	x	n	x	x	x
CCOC(=O)COc1c(OC)cc(Cl)cc1C1Nc2ccccc2C(=O)N1c1cccc(C)c1 (centres undefined)	n	-10	n	n	n
CCOc1ccccc1NC(=O)C(NCCN(C)C)c1ccccc1 (centres undefined)	n	n	x	x	x
COc1ccccc1CC(=O)NC1CCCc2ccccc21 (centres undefined)	n	-7.1	-24%	n	n	KCNQ2 patch conf=+
COc1ccccc1NC(=O)CN(Cc1ccco1)C(=O)c1ccc(=O)[nH]c1	x	n	x	x	x
CN(C)c1nc(NCc2ccccc2)nc(SCC(=O)Nc2ccccc2Cl)n1	n	-6.86	n	n	n
CC(OC(=O)Cc1n[nH]c(=O)c2ccccc12)C(=O)Nc1ccc(F)cc1 (centres undefined)	x	n	x	x	x
O=C(COc1coc(CN2CCc3ccccc32)cc1=O)Nc1ccccc1	x	n	x	x	x
CC(C)NC(=O)c1ccc2c(c1)N(Cc1ccccc1)C(=O)C(C)(C)O2	n	n	x	x	x
Cc1ccc(-n2cnc(N)c2C(=O)c2cccc([N+](=O)[O-])c2)cc1	n	n	x	x	x
Cc1ccc(NC(=O)C[n+]2ccccc2)cc1C	n	n	x	x	x
COCCN(C(=O)Cc1cccs1)C(C(=O)NCc1ccc(OC)cc1)c1ccc(C)cc1 (centres undefined)	n	n	x	x	x
Cc1ccc(-c2cc(C(=O)N3CCC(C)CC3)c3ccccc3n2)cc1	n	-8.3	-29.0%	n	n	KCNQ2 patch conf=n
O=C(NCCC(=O)N(CCc1ccccc1)Cc1ccccc1)c1ccc(Br)cc1	n	-9.2	-18%	n	n	KCNQ2 patch conf=n
CC(C)(C)n1nnnc1C(c1ccc(F)cc1)N(Cc1ccc(F)cc1)Cc1ccco1 (centres undefined)	n	-11	-30%	n	n	KCNQ2 patch conf=n
Cc1ccc(-n2nnnc2-c2ccccc2)cc1	x	n	x	x	x
CCn1c(=S)sc2c(=O)n(CC(=O)Nc3cccc(OC)c3)c(C)nc21	x	n	x	x	x
COc1cccc(-c2cc3nc(-c4ccccc4)cc(N4CCC5(CC4)OCCO5)n3n2)c1	n	-8.4	-32%	n	n	KCNQ2 patch conf=n
COc1ccc(C(=O)C/C(=C\C(=O)c2ccc(C)cc2)c2ccccc2)cc1	n	-7.7	n	n	n
O=C(COC(=O)c1ccccc1C(=O)c1ccc(Cl)cc1)NC(c1ccccc1)c1ccccc1	n	-8.7	n	n	n
COc1ccc(/C(C#N)=C/c2c(-c3ccc(Cl)cc3)nc3c(C)cccn23)cc1	x	n	x	x	x
O=C(c1ccccc1F)N1CCN(c2ccc([N+](=O)[O-])c(NCC3CCCO3)c2)CC1 (centres undefined)	n	n	x	x	x
O=C(CN(Cc1ccccc1)S(=O)(=O)c1ccc(F)cc1)NCCC1=CCCCC1	x	n	x	x	x
SMILES	KCNQ2 pot	KCNQ2 block	KCNQ2 inh conf	KCNQ1 spec	CHO parental ctr	others
O=Nc1c(-c2c(O)[nH]c3cc(Br)ccc23)[nH]c2ccccc12	x	n	x	x	x
Cc1ccc2c(C)c(C(=O)N3CCN(Cc4ccc5c(c4)OCO5)CC3)oc2c1C	n	-6.9	n	n	n
Clc1ccccc1OCCCOc1cccc2cccnc12	x	n	x	x	x
COc1ccc(/C(N)=N/OC(=O)CC2CCCCC2)cc1OC	n	n	x	x	x
COc1cc(CNc2nnnn2C)cc(OC)c1OC	n	n	x	x	x
COc1cccc(CSc2nc3sc(C)c(C)c3c(=O)n2Cc2ccco2)c1	n	-8.8	-28%	n	n	KCNQ2 patch conf=n
COc1cc(C(=O)Nc2ccccc2N2CCCCC2)cc(OC)c1OC	n	-7.4	-39%	-28%	n	KCNQ2 patch conf=+
O=C(Nc1c(C(=O)O)[nH]c2ccc(F)cc12)c1cccc(C(F)(F)F)c1	x	n	x	x	x
Cc1cccc(/C(N)=N/OC(=O)N2c3ccccc3Sc3ccccc32)c1	n	-6.8	n	n	n

Screening data: PubChem BioAssay, Johns Hopkins Ion Channel Center
